Laboratory results as given in PubChem BioAssay (EPA / NIEHS).
Results filed as inconclusive are left out. Activity calls are given as the source filed them. Rule for the calls, unless noted: active = hit-call score of the fitted dose curve at least 0.9, where 1 is the maximum; inconclusive = response in the unintended direction; inactive = score below 0.9.

Legend:
DIO1 (gene 1733) = assay: CCTE_GLTED_hDIO1: CCTE's human Deiodinase 1 (DIO1) Inhibition Assay, Great Lakes Toxicology and Ecology Division (GLTED) Lab (AID 2283987);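 note: isolated human DIO1 enzyme in a cell-free setup rather than cells; enzyme activity read as free iodide liberated from substrate via Sandell-Kolthoff colorimetry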
How it was run: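 Inhibition of human deiodinase 1 is scored as reduced iodide liberation after a 3 h enzyme–chemical incubation, detected colorimetrically by the Sandell-Kolthoff reaction against DMSO controls.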

[1] = biological target: Nucleoli Translocation, AR (gene 367) (UniProt P10275); assay: UPITT_HCI_U2OS_AR_TIF2_Nucleoli_Antagonist: University of Pittsburgh U2OS Androgen Receptor-Transcriptional Intermediary Factor 2 (AR-TIF2) Antagonism High Content Imaging Assay for Nucleoli Translocation (AID 2283997)
How it was run: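 Compounds are added at 20 uM final concentration in 0.2% DMSO to U2OS cells carrying AR-RFP and TIF2-GFP fusions. Nucleolar AR-RFP fluorescence is then quantified by automated imaging. Antagonism is fitted positively against DHT baseline.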

[2] = biological target: Nucleoli Translocation, AR (gene 367) (UniProt P10275); assay: UPITT_HCI_U2OS_AR_TIF2_Nucleoli_Agonist: University of Pittsburgh U2OS Androgen Receptor-Transcriptional Intermediary Factor 2 (AR-TIF2) Agonism High Content Imaging Assay for Nucleoli Translocation (AID 2283998)
How it was run: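 Readout is red (AR-RFP) fluorescence localized to nucleoli, measured by high-content imaging and analysed for increase relative to DMSO. Compound series spanned 0.195 to 50 uM final in 0.5% DMSO.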

[3] = biological target: Ratio of Nucleoli Translocation and Cytoplasm, AR (gene 367) (UniProt P10275); assay: UPITT_HCI_U2OS_AR_TIF2_Nucleoli_Cytoplasm_Ratio_Antagonist: University of Pittsburgh U2OS Androgen Receptor-Transcriptional Intermediary Factor 2 (AR-TIF2) Antagonism High Content Imaging Assay for Ratio of Nucleoli Translocation and Cytoplasm (AID 2283999);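 note: antagonists lower the DHT-driven ratio of nucleolar to cytoplasmic red signal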
How it was run: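 High-content imaging of red fluorescence ratio, nucleoli versus cytoplasm, in U2OS expressing AR-RFP and TIF2-GFP, fitted relative to DHT. Compounds tested once at 20 uM final, then 0.195 to 50 uM final in serial dilution.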

[4] = biological target: Ratio of Nucleoli Translocation and Cytoplasm, AR (gene 367) (UniProt P10275); assay: UPITT_HCI_U2OS_AR_TIF2_Nucleoli_Cytoplasm_Ratio_Agonist: University of Pittsburgh U2OS Androgen Receptor-Transcriptional Intermediary Factor 2 (AR-TIF2) Agonism High Content Imaging Assay for Ratio of Nucleoli Translocation and Cytoplasm (AID 2284000);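 note: hits raise the red nucleolar to cytoplasm ratio above vehicle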
How it was run: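 Human osteosarcoma U2OS line, AR-RFP plus TIF2-GFP; compounds 0.195–50 uM final, 0.5% DMSO. Readout: nucleolar/cytoplasmic RFP ratio by HCI, positive direction vs DMSO baseline.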

[5] = CCTE_Harrill_HTTr_Apoptosis_DMEM_12hr: (Pilot) CCTE's 12-hour Apoptosis Assessment for the High-Throughput Transcriptomics (HTTr) Platform, in MCF-7 cells cultured in DMEM + 10% fetal bovine serum, Harrill Lab (AID 2283982; active = hit-call score of the fitted dose curve at least 0.9, where 1 is the maximum; inactive = score below 0.9)
How it was run: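 Caspase-3/7 activity was measured by high-content imaging (CellEvent Caspase 3/7 Green) after a 12-hour exposure of MCF-7 cells grown in DMEM with 10% FBS. Eight-point concentration series, fitted bidirectionally against vehicle.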

[6] = CCTE_Harrill_HTTr_Apoptosis_DMEM_24hr: (Pilot) CCTE's 24-hour Apoptosis Assessment for the High-Throughput Transcriptomics (HTTr) Platform, in MCF-7 cells cultured in DMEM + 10% fetal bovine serum, Harrill Lab (AID 2283983; active = hit-call score of the fitted dose curve at least 0.9, where 1 is the maximum; inactive = score below 0.9)
How it was run: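 Caspase-3/7 activity read by high-content imaging (CellEvent Green reagent) 24 h after dosing. MCF-7 cells grown in DMEM with 10% FBS received an eight-point concentration series; fits were bidirectional versus DMSO.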

[7] = CCTE_Harrill_HTTr_Apoptosis_PRF_DMEM_6hr: (Pilot) CCTE's 6-hour Apoptosis Assessment for the High-Throughput Transcriptomics (HTTr) Platform, in MCF-7 cells cultured phenol red-free DMEM + 10% charcoal-stripped fetal bovine serum, Harrill Lab (AID 2283984; active = hit-call score of the fitted dose curve at least 0.9, where 1 is the maximum; inactive = score below 0.9)
How it was run: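 Caspase-3/7 activity (CellEvent Green) read by high-content imaging 6 h after dosing, eight concentrations. Cells: MCF-7, phenol red-free DMEM with 10% charcoal-stripped serum. Curves fit both directions against DMSO.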

[8] = CCTE_Harrill_HTTr_Apoptosis_PRF_DMEM_12hr: (Pilot) CCTE's 12-hour Apoptosis Assessment for the High-Throughput Transcriptomics (HTTr) Platform, in MCF-7 cells cultured in phenol red-free DMEM + 10% charcoal-stripped fetal bovine serum, Harrill Lab (AID 2283985; active = hit-call score of the fitted dose curve at least 0.9, where 1 is the maximum; inactive = score below 0.9)
How it was run: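 Caspase-3/7 activity by CellEvent Green high content imaging after 12 h compound exposure (eight concentrations) in MCF-7 grown in phenol red-free DMEM plus 10% charcoal-stripped serum; DMSO as baseline.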

[9] = CCTE_Harrill_HTTr_Apoptosis_PRF_DMEM_24hr: (Pilot) CCTE's 24-hour Apoptosis Assessment for the High-Throughput Transcriptomics (HTTr) Platform, in MCF-7 cells cultured in phenol red-free DMEM + 10% charcoal-stripped fetal bovine serum, Harrill Lab (AID 2283986; active = hit-call score of the fitted dose curve at least 0.9, where 1 is the maximum; inactive = score below 0.9)
How it was run: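 Eight concentrations tested for 24 h on MCF-7 grown in charcoal-stripped serum, phenol red-free DMEM. High content imaging of CellEvent Caspase 3/7 Green signal gives apoptosis read-out, fitted both ways relative to DMSO.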

Nucleoli Translocation, AR (gene 367), sequence (P10275 whole entry, looked up, the tested form may be a part): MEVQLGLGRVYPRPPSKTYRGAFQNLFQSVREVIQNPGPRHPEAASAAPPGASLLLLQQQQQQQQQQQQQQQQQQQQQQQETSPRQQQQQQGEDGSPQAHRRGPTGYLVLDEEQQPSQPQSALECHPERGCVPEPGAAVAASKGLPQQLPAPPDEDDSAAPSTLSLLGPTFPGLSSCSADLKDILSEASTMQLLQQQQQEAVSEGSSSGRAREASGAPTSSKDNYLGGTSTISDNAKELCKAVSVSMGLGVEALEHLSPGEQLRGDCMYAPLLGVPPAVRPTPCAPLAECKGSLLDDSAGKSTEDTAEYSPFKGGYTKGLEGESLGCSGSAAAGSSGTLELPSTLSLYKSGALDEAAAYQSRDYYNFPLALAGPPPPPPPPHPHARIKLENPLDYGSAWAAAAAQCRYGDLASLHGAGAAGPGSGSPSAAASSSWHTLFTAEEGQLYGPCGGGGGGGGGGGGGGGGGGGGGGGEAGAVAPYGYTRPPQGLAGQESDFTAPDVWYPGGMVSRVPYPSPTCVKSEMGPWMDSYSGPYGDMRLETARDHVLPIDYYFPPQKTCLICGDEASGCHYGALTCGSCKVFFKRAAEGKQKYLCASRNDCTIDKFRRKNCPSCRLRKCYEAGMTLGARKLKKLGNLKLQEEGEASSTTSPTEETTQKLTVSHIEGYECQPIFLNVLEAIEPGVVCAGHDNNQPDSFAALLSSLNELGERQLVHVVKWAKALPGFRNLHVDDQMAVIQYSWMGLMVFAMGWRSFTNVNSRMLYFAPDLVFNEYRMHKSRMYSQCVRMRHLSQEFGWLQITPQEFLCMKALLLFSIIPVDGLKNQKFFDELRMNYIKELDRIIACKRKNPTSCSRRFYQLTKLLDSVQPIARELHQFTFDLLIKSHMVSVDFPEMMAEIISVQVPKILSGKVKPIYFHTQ
Ratio of Nucleoli Translocation and Cytoplasm, AR (gene 367), sequence (P10275 whole entry, looked up): as the sequence (P10275 whole entry, looked up, the tested form may be a part) above

Cc1ccc(-c2c(Cl)nc(C#N)n2S(=O)(=O)N(C)C)cc1
AC50 (DIO1 (gene 1733)): 43.7 µM (active)
outcome [1]: inactive
outcome [2]: inactive
outcome [3]: inactive

N#Cc1nn(-c2c(Cl)cc(C(F)(F)F)cc2Cl)c(N)c1S(=O)C(F)(F)F (stereo unspecified)
AC50 (DIO1 (gene 1733)): 50.6 µM (active)
outcome [1]: inactive
outcome [2]: inactive
outcome [3]: inactive
outcome [4]: inactive

CCON=C(CC)C1=C(O)CC(c2c(C)cc(C)cc2C)CC1=O (stereo unspecified)
outcome [1]: inactive
outcome [3]: inactive

CN(C)C(=S)SSC(=S)N(C)C
outcome [5]: inactive
AC50 [6]: 80.6 µM (active)
outcome [7]: inactive
outcome [8]: inactive
outcome [9]: inactive
AC50 [1]: 12.6 µM (active)
outcome [2]: inactive
AC50 [3]: 9.92 µM (active)

CC(C)Oc1cc(-n2nc(C(C)(C)C)oc2=O)c(Cl)cc1Cl
outcome [1]: inactive
outcome [2]: inactive
outcome [3]: inactive
outcome [4]: inactive

CCCN(CCC)c1c([N+](=O)[O-])cc(S(N)(=O)=O)cc1[N+](=O)[O-]
AC50 (DIO1 (gene 1733)): 166 µM (active) [middle of 7 runs]

N#Cc1cc(Br)c(O)c(Br)c1
outcome [1]: inactive
outcome [4]: inactive
